According to PubChem BioAssay (Tox21):
Inconclusive results are not listed. The source made the active and inactive calls. Unless noted, the call rests on the fitted dose curve.

How the values were obtained:
[1] = Nuclear factor erythroid 2-related factor 2/antioxidant responsive element (Nrf2/ARE) small molecule agonists: qHTS cell viability counter screen in human keratinocytes (AID 1919968; active means well fitted curve in the direction sought with a large enough effect in the repeat runs; an effect the other way counts as inactive or inconclusive; further: nearly all actives have a fitted effect of over 55% in size)
Summary of the method: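 Measured as CellTiter-Fluor fluorescence, this readout tracks cytotoxicity in the same wells as the ARE-luciferase screen. HaCaT reporter cells (1,500/well) received compounds after a 5 h pre-incubation and were exposed for 23 h.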

[2] = Nuclear factor erythroid 2-related factor 2/antioxidant responsive element (Nrf2/ARE) small molecule agonists: luciferase reporter gene qHTS assay in human keratinocytes (AID 1919969); further: nearly all actives have a fitted effect of over 35% in size
[3] = molecular target: Gonadotropin-releasing hormone receptor (Homo sapiens) (UniProt P30968); experiment: Human gonadotropin-releasing hormone receptor (GnRHR) small molecule agonists, calcium flux assay in GnRHR-HEK293 cells (AID 1920063); further: nearly all actives have a fitted effect of over 35% in size
Gonadotropin-releasing hormone receptor (Homo sapiens), sequence (P30968 whole entry, looked up): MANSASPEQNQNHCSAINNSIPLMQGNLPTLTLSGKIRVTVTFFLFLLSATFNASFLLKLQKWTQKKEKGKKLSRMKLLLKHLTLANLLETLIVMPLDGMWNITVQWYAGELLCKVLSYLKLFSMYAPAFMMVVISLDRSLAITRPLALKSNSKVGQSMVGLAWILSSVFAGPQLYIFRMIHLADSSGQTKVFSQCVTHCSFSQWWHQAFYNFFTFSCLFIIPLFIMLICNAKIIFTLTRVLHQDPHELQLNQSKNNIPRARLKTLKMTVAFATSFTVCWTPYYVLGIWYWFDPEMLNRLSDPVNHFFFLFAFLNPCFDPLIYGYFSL
Summary of the method: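 Fluorescence kinetics (480 nm excitation, 540 nm emission; 3 min, 1 s steps) report calcium mobilisation in human GnRHR-HEK293 cells in agonist mode. Dye incubation: 1 h, 37 C.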

[4] = molecular target: KiSS-1 receptor (Homo sapiens) (UniProt Q969F8); experiment: Human kisspeptin (KISS1R) small molecule agonists, calcium flux assay in KISS1R-HEK293 cells (AID 1920064; active means well fitted curve in the direction sought with a large enough effect in the repeat runs; an effect the other way counts as inactive or inconclusive)
KiSS-1 receptor (Homo sapiens), sequence (Q969F8 whole entry, looked up): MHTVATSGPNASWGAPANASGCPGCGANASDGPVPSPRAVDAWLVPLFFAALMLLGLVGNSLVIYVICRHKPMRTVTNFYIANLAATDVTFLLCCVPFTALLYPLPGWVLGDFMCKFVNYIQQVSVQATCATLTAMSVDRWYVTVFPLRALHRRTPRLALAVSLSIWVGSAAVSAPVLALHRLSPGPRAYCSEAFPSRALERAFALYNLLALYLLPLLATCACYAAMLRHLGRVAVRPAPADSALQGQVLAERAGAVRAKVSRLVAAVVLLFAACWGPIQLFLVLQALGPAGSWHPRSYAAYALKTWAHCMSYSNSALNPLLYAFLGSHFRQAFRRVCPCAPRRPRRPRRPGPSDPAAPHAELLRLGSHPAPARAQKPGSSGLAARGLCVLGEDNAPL
Summary of the method: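 Measures KISS1R agonism through calcium-sensitive dye fluorescence in stably transfected HEK293 cells, read for 3 min after pin-tool compound delivery; 15-point titrations in triplicate.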

[5] = p53 small molecule agonists, cell-based qHTS assay with human liver microsomes (AID 1963577);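 further: p53 response element beta-lactamase reporter cells with liver microsomes plus NADPH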
Summary of the method: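 In this qHTS, p53 response-element beta-lactamase cells receive test compound together with a microsome/NADPH activating system (0.5 mg/mL final each) and are incubated 16 h at 37 C before LiveBLAzer fluorescence detection.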

[6] = p53 small molecule agonists, cell-based qHTS assay with rat liver microsomes (AID 1963578)
Summary of the method: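 Agonist mode in p53RE-bla reporter cells, with compounds co-incubated 16 h at 37 C alongside 0.5 mg/mL rat liver microsomes and 0.5 mg/mL NADPH (final), followed by a 2 h LiveBLAzer detection step.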

[7] = p53 small molecule agonists, cell-based qHTS assay with rat liver microsomes: qHTS cell viability counter screen (AID 1963580); further: nearly all actives have a fitted effect of over 45% in size
Summary of the method: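 Intracellular ATP, by CellTiter-Glo luminescence, defines viability. HCT-116 p53RE-bla cells, 4,000 per well, were compound-treated in the presence of rat liver microsomes and NADPH for 16 h at 37 C.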

[8] = p53 small molecule agonists, cell-based qHTS assay: qHTS cell viability counter screen (AID 1963581); further: nearly all actives have a fitted effect of over 45% in size
Summary of the method: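 In the same plates used for the p53 bla reporter, HCT-116 cells given compounds for 16 h at 37 C received CellTiter-Glo; luminescence was recorded 30 min later at room temperature.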

[9] = p53 small molecule agonists, cell-based qHTS assay (AID 1963582; active means well fitted activation curve with a large enough effect in the signal ratio in the repeat runs, not every such curve was filed as active; the % refers to the signal ratio)
Summary of the method: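 Compounds are pin-transferred in DMSO onto p53RE-bla cells and incubated 16 h at 37 C. The B/G FRET beta-lactamase substrate is then applied for 2 h at RT and fluorescence recorded.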

[10] = molecular target: 5-hydroxytryptamine receptor 2A (Homo sapiens) (UniProt P28223); experiment: 5-hydroxytryptamine receptor 2A (HTR2A) small molecule antagonists, cell-based qHTS assay (AID 1963586); further: nearly all actives have a fitted effect of over 45% in size
5-hydroxytryptamine receptor 2A (Homo sapiens), sequence (P28223 whole entry, looked up): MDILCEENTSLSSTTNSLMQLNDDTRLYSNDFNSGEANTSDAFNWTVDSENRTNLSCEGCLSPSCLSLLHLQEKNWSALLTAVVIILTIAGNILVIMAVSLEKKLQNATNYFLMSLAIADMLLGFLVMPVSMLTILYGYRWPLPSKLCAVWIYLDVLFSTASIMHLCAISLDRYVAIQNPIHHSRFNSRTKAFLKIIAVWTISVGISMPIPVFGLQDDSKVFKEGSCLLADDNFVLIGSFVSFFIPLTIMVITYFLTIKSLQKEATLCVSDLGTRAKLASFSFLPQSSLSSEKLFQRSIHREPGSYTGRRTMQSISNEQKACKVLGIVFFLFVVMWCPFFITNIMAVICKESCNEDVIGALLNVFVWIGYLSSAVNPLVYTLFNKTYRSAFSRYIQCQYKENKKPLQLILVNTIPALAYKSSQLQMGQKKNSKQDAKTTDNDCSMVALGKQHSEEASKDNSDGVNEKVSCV
Summary of the method: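 Antagonist-mode intracellular calcium assay: DOI (4 nM) added after 5 min compound pre-incubation at room temperature to dye-loaded HTR2A-CHO cells. Fluorescence followed for 3 min, sampled every second.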

[11] = molecular target: 5-hydroxytryptamine receptor 2A (Homo sapiens) (UniProt P28223); experiment: 5-hydroxytryptamine receptor 2A (HTR2A) small molecule agonists, cell-based qHTS assay (AID 1963587); further: nearly all actives have a fitted effect of over 30% in size
Summary of the method: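 Kinetic calcium-flux fluorescence (2 min, 1 sec intervals) after compound addition in agonist mode. HTR2A-CHO cells were cultured 18 h, then dye-loaded 1 h at 37 C.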

[12] = molecular target: Muscarinic acetylcholine receptor M1 (Homo sapiens) (UniProt P11229); experiment: Cholinergic receptor muscarinic 1 (CHRM1) small molecule antagonists, cell-based qHTS assay (AID 1963588); further: nearly all actives have a fitted effect of over 40% in size
Muscarinic acetylcholine receptor M1 (Homo sapiens), sequence (P11229 whole entry, looked up): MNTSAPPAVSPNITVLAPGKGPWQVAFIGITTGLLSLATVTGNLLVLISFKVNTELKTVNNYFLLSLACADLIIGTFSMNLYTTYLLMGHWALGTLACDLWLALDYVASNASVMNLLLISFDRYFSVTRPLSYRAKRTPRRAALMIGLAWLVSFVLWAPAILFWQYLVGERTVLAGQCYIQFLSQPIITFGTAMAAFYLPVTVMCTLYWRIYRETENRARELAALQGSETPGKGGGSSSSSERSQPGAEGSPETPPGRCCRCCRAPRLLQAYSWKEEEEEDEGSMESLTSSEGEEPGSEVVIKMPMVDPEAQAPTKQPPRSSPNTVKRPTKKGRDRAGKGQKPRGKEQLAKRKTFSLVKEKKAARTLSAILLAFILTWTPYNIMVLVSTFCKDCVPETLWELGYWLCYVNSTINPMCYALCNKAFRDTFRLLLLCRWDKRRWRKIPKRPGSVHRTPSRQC
Summary of the method: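 CHRM1-CHO calcium-flux assay, antagonist mode. Cells were seeded 18 h, dye-loaded 1 h at 37 C and given compound for 5 min at RT, then acetylcholine was added at 50nM. FDSS fluorescence was read 3 min; 15 concentrations, three runs.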

[13] = molecular target: Muscarinic acetylcholine receptor M1 (Homo sapiens) (UniProt P11229); experiment: Cholinergic receptor muscarinic 1 (CHRM1) small molecule agonists, cell-based qHTS assay (AID 1963589); further: nearly all actives have a fitted effect of over 35% in size
Summary of the method: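 Each compound was tested at 15 concentrations across three independent runs on dye-loaded CHO cells stably expressing human CHRM1, reading intracellular calcium fluorescence kinetically at 1 sec intervals.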

[14] = cAMP Responsive Elements (CRE) small molecule agonists, cell-based qHTS assay (AID 1963590)
Summary of the method: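 Cell line: CRE-bla HEK 293T; medium DMEM/10% dialyzed FBS/0.1 mM NEAA/1 mM pyruvate/25 mM HEPES; 3 h compound exposure; beta-lactamase FRET readout after 2 h substrate loading at RT.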

[15] = cAMP Responsive Elements (CRE) small molecule antagonists, cell-based qHTS assay (AID 1963591; active means well fitted inhibition curve with a large enough effect in the signal ratio in the repeat runs, not every such curve was filed as active; the % refers to the signal ratio)
Summary of the method: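 Inhibition of NKH477-driven (0.25 uM final) CRE-beta-lactamase signal in HEK293T cells, 3 h compound exposure at 37 °C, detected by FRET substrate fluorescence.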

[16] = molecular target: Beta-2 adrenergic receptor (Homo sapiens) (UniProt P07550); experiment: Adrenergic beta2 receptor (ADRB2) small molecule antagonists, cell-based qHTS assay (AID 1963592); further: series mostly up to about 92 µM; nearly all actives have a fitted effect of over 50% in size
Beta-2 adrenergic receptor (Homo sapiens), sequence (P07550 whole entry, looked up): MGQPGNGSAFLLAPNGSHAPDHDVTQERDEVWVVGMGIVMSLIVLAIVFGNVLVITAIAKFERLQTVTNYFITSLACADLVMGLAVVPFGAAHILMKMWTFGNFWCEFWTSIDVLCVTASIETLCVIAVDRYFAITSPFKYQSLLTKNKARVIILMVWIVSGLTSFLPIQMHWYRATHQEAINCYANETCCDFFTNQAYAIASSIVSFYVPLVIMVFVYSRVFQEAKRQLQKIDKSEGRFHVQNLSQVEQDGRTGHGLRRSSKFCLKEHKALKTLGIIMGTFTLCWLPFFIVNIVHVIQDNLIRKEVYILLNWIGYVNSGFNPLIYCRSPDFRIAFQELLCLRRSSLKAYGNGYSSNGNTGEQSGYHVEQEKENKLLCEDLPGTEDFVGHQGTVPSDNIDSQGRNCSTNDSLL
Summary of the method: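 Cells (CHO, stable ADRB2 overexpression) incubated 18-20hr at 37C; compounds added from DMSO; agonist mix (1nM isoproterenol, 100uM IBMX, 25uM Ro-20-1724) added; 0.5hr RT; d2-cAMP and anti-cAMP-cryptate added; 1hr RT; 665/615 nm read.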

[17] = molecular target: Beta-2 adrenergic receptor (Homo sapiens) (UniProt P07550); experiment: Adrenergic beta2 receptor (ADRB2) small molecule agonists, cell-based qHTS assay (AID 1963593);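 further: CHO cells stably overexpressing human ADRB2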
Summary of the method: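 CHO cells stably over-expressing ADRB2 were plated overnight at 37C, then dosed with compounds plus a stimulation mix containing 100uM IBMX and 25uM Ro-20-1724 for 0.5hr at room temperature. cAMP was measured by HTRF competition, 1hr.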

[18] = molecular target: D(2) dopamine receptor (Homo sapiens) (UniProt P14416); experiment: Dopamine D2 receptor (DRD2) small molecule agonists, cell-based qHTS assay (AID 1963594); further: nearly all actives have a fitted effect of over 35% in size
D(2) dopamine receptor (Homo sapiens), sequence (P14416 whole entry, looked up): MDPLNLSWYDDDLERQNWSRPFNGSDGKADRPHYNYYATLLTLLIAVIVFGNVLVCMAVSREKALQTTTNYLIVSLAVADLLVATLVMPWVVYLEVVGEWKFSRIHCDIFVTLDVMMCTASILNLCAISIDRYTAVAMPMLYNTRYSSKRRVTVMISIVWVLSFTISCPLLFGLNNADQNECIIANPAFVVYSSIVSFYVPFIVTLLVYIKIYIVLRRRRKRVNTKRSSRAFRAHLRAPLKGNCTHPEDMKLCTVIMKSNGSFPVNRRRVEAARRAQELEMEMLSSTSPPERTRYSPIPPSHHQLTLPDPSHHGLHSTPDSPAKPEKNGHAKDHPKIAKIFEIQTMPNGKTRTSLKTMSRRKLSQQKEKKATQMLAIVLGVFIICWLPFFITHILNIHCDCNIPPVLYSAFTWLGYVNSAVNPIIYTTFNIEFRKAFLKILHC
Summary of the method: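 cAMP accumulation in DRD2-HEK293 cells measured by HTRF after 1 h detection; compounds added 10 min before NKH477 (200nM […]) forskolin-analogue stimulation, 30 min at room temperature, with Ro20-1724 present at 0.1 mM final.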

[19] = molecular target: D(2) dopamine receptor (Homo sapiens) (UniProt P14416); experiment: Dopamine D2 receptor (DRD2) small molecule antagonists, cell-based qHTS assay (AID 1963595; active means well fitted inhibition curve with a large enough effect in the signal ratio in the repeat runs, with a control signal flat; the % refers to the signal ratio)
Summary of the method: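 HTRF cAMP read-out at 665 and 620 nm emission (340 nm excitation). Antagonist mode: compounds were tested against 12 nM quinpirole in DRD2-HEK293 cells, with 200 nM NKH477 raising cAMP and 0.1 mM Ro20-1724 blocking its breakdown.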

[20] = p53 small molecule agonists, cell-based qHTS assay with human liver microsomes: qHTS cell viability counter screen (AID 1963579); further: nearly all actives have a fitted effect of over 45% in size
Summary of the method: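 Metabolically activated exposure: compounds, human liver microsomes and NADPH (0.5 mg/mL final apiece) were added to p53RE-bla cells seeded 5 h earlier, left 16 h at 37 C, and then assessed for viability by CellTiter-Glo luminescence.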

Measured: Potency

NC/C=C/C(=O)O
not listed: [20]
inactive: all other assays above

COc1cc(C(=O)N2CCCCCCC2)cc(OC)c1OC
not listed: [12] | [18]
inactive: all other assays above

CC1(C)[C@@H]2CC[C@@]1(C)[C@H](O)C2
not listed: [8] | [9]
inactive: all other assays above

CO[Si](CCCCl)(OC)OC
not listed: [7] | [8]
inactive: all other assays above

C1=COCCC1
not listed: [13]
inactive: all other assays above

CCC(C)C(=O)OCCc1ccccc1 (stereo not given)
inactive: all assays above

C=CC(C)(CCC=C(C)C)OC(=O)CC (stereo not given)
not listed: [8] | [13] | [15]
inactive: all other assays above

N#CCC(=O)O
not listed: [10] | [16]
inactive: all other assays above

CC(=O)c1sc(C)nc1C
not listed: [14] | [17]
inactive: all other assays above

Cc1ccc(S(=O)(=O)O)c(C)c1
not listed: [11] | [16]
inactive: all other assays above

[Cl][Dy]([Cl])[Cl]
not listed: [10] | [19]
inactive: all other assays above

O=C1OCCO1
not listed: [17]
inactive: all other assays above

CC(C)(O)C(=O)c1ccc(OCCO)cc1
not listed: [7] | [11] | [12] | [17]
inactive: all other assays above

CC(C)S
not listed: [17]
inactive: all other assays above
